From PubChem BioAssay (EPA / NIEHS) come the findings set out here.

Holding throughout (details): mRNA level, 48 h; actives raise or lower the signal
Read-out in experiment [1]: Insulin Like Growth Factor 1 (IGF1), IGF1 (gene 3479)
Briefly: LTEA_HepaRG_IGF1: Life Technologies and Expression Analysis (LTEA) Assay for Insulin Like Growth Factor 1 (IGF1) using HepaRG (AID 2283506). The essentials:
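Endpoint: IGF1 mRNA change by qRT-PCR, housekeeping-normalized, fitted bidirectionally relative to 0.5% DMSO vehicle. Human HepaRG cells were treated 48 h in serum-free induction medium, eight half-log concentrations topping at 100 uM.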

Read-out in experiment [2]: Intercellular Adhesion Molecule 1 (ICAM1), ICAM1 (gene 3383)
The experiment can be described thus: LTEA_HepaRG_ICAM1: Life Technologies and Expression Analysis (LTEA) Assay for Intercellular Adhesion Molecule 1 (ICAM1) using HepaRG (AID 2283507). A digest of the protocol:
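Differentiated human HepaRG cells in serum-free induction medium exposed 48 h in duplicate to 8 half-log concentrations (top 100 uM, 0.5% DMSO). ICAM1 mRNA quantified by TaqMan qRT-PCR, normalized to ACTB, GAPDH and POLR2A; bidirectional fitting versus DMSO.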

Read-out in experiment [3]: Insulin-like growth factor-binding protein 1 (IGFBP1), IGFBP1 (gene 3484)
Briefly: LTEA_HepaRG_IGFBP1: Life Technologies and Expression Analysis (LTEA) Assay for Insulin-like growth factor-binding protein 1 (IGFBP1) using HepaRG (AID 2283508). A digest of the protocol:
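HepaRG cells, plated 48 h then switched to serum-free induction medium, exposed in duplicate for 48 h to 8-point half-log series from 100 uM in 0.5% DMSO. mRNA measured by qRT-PCR, normalized to ACTB/GAPDH/POLR2A; bidirectional fit versus DMSO.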

Read-out in experiment [4]: Interleukin 6 Receptor (IL6R), IL6R (gene 3570)
Briefly: LTEA_HepaRG_IL6R: Life Technologies and Expression Analysis (LTEA) Assay for Interleukin 6 Receptor (IL6R) using HepaRG (AID 2283510).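 As to AC50: TaqMan qRT-PCR signal normalized to ACTB GAPDH and POLR2A housekeeping genes.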 The essentials: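 In this HepaRG screen, test chemicals act on cells for 48 h at up to 100 uM (eight half-log points, duplicate wells). IL6R expression is quantified by qRT-PCR after normalization to ACTB, GAPDH and POLR2A, with DMSO as baseline.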

Read-out in experiment [5]: Potassium channel subfamily K member 1 (KCNK1), KCNK1 (gene 3775)
Briefly: LTEA_HepaRG_KCNK1: Life Technologies and Expression Analysis (LTEA) Assay for Potassium channel subfamily K member 1 (KCNK1) using HepaRG (AID 2283511). The essentials:
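KCNK1 transcript measured by TaqMan qRT-PCR against three housekeeping genes, after HepaRG cells were treated 48 h with eight half-log concentrations (top 100 uM, 0.5% DMSO). Curves fitted bidirectionally relative to vehicle.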

Read-out in experiment [6]: JUN Transcription Factor, JUN (gene 3725)
Briefly: LTEA_HepaRG_JUN: Life Technologies and Expression Analysis (LTEA) Assay for JUN Transcription Factor using HepaRG (AID 2283513). The essentials: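 Gene-expression endpoint: JUN mRNA (qRT-PCR, normalized to three reference genes) in HepaRG cultures treated 48 h with chemicals, duplicate wells, 100 uM maximum with half-log dilutions; bidirectional fitting relative to 0.5% DMSO.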

Read-out in experiment [7]: Lipase C (LIPC), LIPC (gene 3990)
Briefly: LTEA_HepaRG_LIPC: Life Technologies and Expression Analysis (LTEA) Assay for Lipase C (LIPC) using HepaRG (AID 2283514). A digest of the protocol:
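LIPC expression was quantified by qRT-PCR against three housekeeping genes (ACTB, GAPDH, POLR2A). Differentiated human HepaRG cells received eight half-log doses (top 100 uM, 0.5% DMSO) in duplicate for 48 h; fitting bidirectional relative to DMSO.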

Read-out in experiment [8]: Lipoprotein lipase (LPL), LPL (gene 4023)
Briefly: LTEA_HepaRG_LPL: Life Technologies and Expression Analysis (LTEA) Assay for Lipoprotein lipase (LPL) using HepaRG (AID 2283515). A digest of the protocol:
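LPL transcript levels quantified by TaqMan qRT-PCR against three housekeeping genes after 48 h chemical treatment of HepaRG cells. Eight-point half-log series from 100 uM in 0.5% DMSO, tested in duplicate; bidirectional fitting versus vehicle.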

Read-out in experiment [9]: MicroRNA 122 (MIR122), gene 406906
Briefly: LTEA_HepaRG_MIR122: Life Technologies and Expression Analysis (LTEA) Assay for MicroRNA 122 (MIR122) using HepaRG (AID 2283516). Also: the transcript read is the microRNA miR-122. A digest of the protocol:
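Changes in transcript abundance, up or down relative to 0.5% DMSO vehicle, were scored after 48 h chemical treatment of HepaRG cells (maximum 100 uM). Quantification used TaqMan qRT-PCR normalized to housekeeping genes.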

Read-out in experiment [10]: matrix metalloproteinase-10 (MMP10), MMP10 (gene 4319)
Briefly: LTEA_HepaRG_MMP10: Life Technologies and Expression Analysis (LTEA) Assay for matrix metalloproteinase-10 (MMP10) using HepaRG (AID 2283517). The essentials: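 Expression measured by TaqMan qRT-PCR with ACTB/GAPDH/POLR2A normalisation after 48 h chemical exposure of HepaRG cells. Eight half-log concentrations, top 100 uM, 0.5% DMSO vehicle, duplicates; gain or loss fitted against vehicle.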

Read-out in the next experiment: MYC, MYC (gene 4609)
Briefly: LTEA_HepaRG_MYC: Life Technologies and Expression Analysis (LTEA) Assay for MYC using HepaRG (AID 2283518). The essentials: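 Differentiated HepaRG cells exposed 48 h in serum-free induction medium to 8 concentrations (top 100 uM, half-log steps; 0.5% DMSO), duplicate. MYC mRNA measured by Fluidigm qRT-PCR, normalized to ACTB, GAPDH, POLR2A; bidirectional fit versus DMSO.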

Read-out in experiment [11]: matrix metalloproteinase-3 (MMP3), MMP3 (gene 4314)
The experiment can be described thus: LTEA_HepaRG_MMP3: Life Technologies and Expression Analysis (LTEA) Assay for matrix metalloproteinase-3 (MMP3) using HepaRG (AID 2283519). The essentials: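 Fluidigm-based TaqMan qRT-PCR, normalized to ACTB, GAPDH and POLR2A and fitted bidirectionally versus 0.5% DMSO, measured transcript levels. Treatment: duplicate 48 h exposures of HepaRG cells, ~100,000/well, to eight half-log concentrations topping at 100 uM.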

Read-out in experiment [12]: Paternally Expressed 10 (PEG10), PEG10 (gene 23089)
The experiment can be described thus: LTEA_HepaRG_PEG10: Life Technologies and Expression Analysis (LTEA) Assay for Paternally Expressed 10 (PEG10) using HepaRG (AID 2283520). The essentials:
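After 48 h exposure of differentiated HepaRG cells (0.5% DMSO vehicle, eight concentrations up to 100 uM, duplicates), PEG10 mRNA was measured by TaqMan qRT-PCR. Values were normalised to endogenous control genes and analysed bidirectionally against vehicle.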

Read-out in experiment [13]: Protein phosphatase 2A (PPP2R4), PTPA (gene 5524)
Briefly: LTEA_HepaRG_PPP2R4: Life Technologies and Expression Analysis (LTEA) Assay for Protein phosphatase 2A (PPP2R4) using HepaRG (AID 2283522). The essentials: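 Using HepaRG cultures maintained in 0.5% DMSO, chemicals are tested 48 h at up to 100 uM in duplicate. Induction or suppression of PPP2R4 mRNA, measured by qRT-PCR, is fitted bidirectionally against the vehicle baseline.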

Read-out in experiment [14]: Phosphatase and tensin (PTEN), PTEN (gene 5728)
Briefly: LTEA_HepaRG_PTEN: Life Technologies and Expression Analysis (LTEA) Assay for Phosphatase and tensin (PTEN) using HepaRG (AID 2283523). The essentials:
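Read-out: TaqMan qRT-PCR of PTEN transcript, normalized to three housekeeping genes, fitted in both directions against 0.5% DMSO. Differentiated human HepaRG cultures received chemicals for 48 h, eight-point half-log series topping at 100 uM.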

Read-out in experiment [15]: solute carrier (SLC22A1), SLC22A1 (gene 6580)
Briefly: LTEA_HepaRG_SLC22A1: Life Technologies and Expression Analysis (LTEA) Assay for solute carrier (SLC22A1) using HepaRG (AID 2283524). The essentials:
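Transcript level of SLC22A1 quantified by qRT-PCR (normalized to three housekeeping genes) after 48 h chemical exposure of HepaRG cells, eight concentrations up to 100 µM, half-log steps, 0.5% DMSO vehicle. Gain or loss relative to DMSO fitted bidirectionally.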

Read-out in experiment [16]: Nuclear factor NF-kappa-B p105 subunit (Homo sapiens) (UniProt P19838)
The experiment can be described thus: LTEA_HepaRG_NFKB1: Life Technologies and Expression Analysis (LTEA) Assay for Nuclear Factor Kappa B Subunit 1 (NFKB1) using HepaRG (AID 2283521).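 Also: TaqMan qRT-PCR transcript normalised to ACTB GAPDH and POLR2A housekeeping genes.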 A digest of the protocol:
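Differentiated human HepaRG cells in serum-free induction medium with 0.5% DMSO were exposed for 48 h to eight half-log concentrations, top 100 uM, in duplicate. NFKB1 mRNA measured by Fluidigm TaqMan qRT-PCR, normalised to ACTB, GAPDH and POLR2A; bidirectional fit versus DMSO.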

Read-out in experiment [17]: Keratin 19 (KRT19), KRT19 (gene 3880)
The experiment can be described thus: LTEA_HepaRG_KRT19: Life Technologies and Expression Analysis (LTEA) Assay for Keratin 19 (KRT19) using HepaRG (AID 2283512). The essentials:
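Differentiated HepaRG cells in serum-free induction medium, exposed 48 h in duplicate to 8 half-log concentrations up to 100 uM in 0.5% DMSO. KRT19 mRNA by qRT-PCR, normalized to ACTB, GAPDH, POLR2A; bidirectional fit vs DMSO.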

Read-out in experiment [18]: Pyruvate Dehydrogenase Kinase 4 (PDK4), PDK4 (gene 5166)
Briefly: LTEA_HepaRG_PDK4: Life Technologies and Expression Analysis (LTEA) Assay for Pyruvate Dehydrogenase Kinase 4 (PDK4) using HepaRG (AID 2283525). A digest of the protocol:
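Readout is qRT-PCR of PDK4 transcript, normalized to three housekeeping genes, with bidirectional fitting against 0.5% DMSO vehicle. Differentiated HepaRG cells were treated 48 h in serum-free induction medium, duplicate wells, eight-point half-log series topping at 100 uM.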

Active and inactive are the calls of the source. The calls were made as follows: active = hit-call score of the fitted dose curve at least 0.9, where 1 is the maximum; inactive = score below 0.9.

Chain of Nuclear factor NF-kappa-B p105 subunit (Homo sapiens) (P19838 whole entry, looked up): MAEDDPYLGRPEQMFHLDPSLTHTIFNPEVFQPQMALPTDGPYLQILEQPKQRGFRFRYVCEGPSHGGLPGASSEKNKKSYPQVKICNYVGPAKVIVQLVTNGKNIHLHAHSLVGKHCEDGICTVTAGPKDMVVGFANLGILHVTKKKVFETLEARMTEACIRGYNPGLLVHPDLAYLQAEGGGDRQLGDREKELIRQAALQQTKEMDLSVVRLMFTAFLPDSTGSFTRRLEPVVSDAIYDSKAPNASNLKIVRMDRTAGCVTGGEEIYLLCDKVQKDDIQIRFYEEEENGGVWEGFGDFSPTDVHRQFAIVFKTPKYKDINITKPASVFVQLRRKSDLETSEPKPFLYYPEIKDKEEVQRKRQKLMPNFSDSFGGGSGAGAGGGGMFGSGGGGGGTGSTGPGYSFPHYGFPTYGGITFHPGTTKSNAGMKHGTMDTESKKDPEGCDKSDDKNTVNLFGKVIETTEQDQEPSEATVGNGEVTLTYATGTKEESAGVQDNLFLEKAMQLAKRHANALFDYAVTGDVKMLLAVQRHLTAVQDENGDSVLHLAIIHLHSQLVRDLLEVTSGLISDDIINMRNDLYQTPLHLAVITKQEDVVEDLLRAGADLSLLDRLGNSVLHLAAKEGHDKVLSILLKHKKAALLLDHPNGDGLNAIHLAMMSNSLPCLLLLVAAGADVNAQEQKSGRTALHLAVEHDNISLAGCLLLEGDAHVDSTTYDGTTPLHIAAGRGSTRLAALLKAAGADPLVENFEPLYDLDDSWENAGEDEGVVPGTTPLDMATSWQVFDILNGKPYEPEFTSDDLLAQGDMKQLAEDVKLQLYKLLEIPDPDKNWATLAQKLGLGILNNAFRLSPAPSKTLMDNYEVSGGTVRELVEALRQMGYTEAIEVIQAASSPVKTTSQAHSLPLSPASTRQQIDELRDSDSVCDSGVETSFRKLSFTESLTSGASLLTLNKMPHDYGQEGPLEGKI

Consider `CCOC(=O)c1ccc(C2CCC(NC[C@H](O)COc3ccc(O)c(NS(C)(=O)=O)c3)CC2)cc1` (some centres not stated), for which the compound was called inactive in [1], in [2], in experiment [3], in experiment [4], in [5] and in [6]. The outcome in experiment [7] was “inactive”; in experiment [8], “inactive”; in experiment [9], “inactive”; in experiment [10], “inactive”; with MYC, MYC (gene 4609), “inactive”; in experiment [11], “inactive”. In addition, the compound was classed as inactive in [12], in experiment [13], in [14] and in experiment [15].

For `Nc1cccc(N)c1`, the call in [1], in [2], in experiment [3], in [4], in experiment [5] and in experiment [6] was inactive. Further, the outcome was “inactive” in [7]; “inactive” in experiment [8]; “inactive” in experiment [9]; “inactive” in experiment [10]; “inactive” with MYC, MYC (gene 4609); “inactive” in [11]. Also, the outcome in [12], in experiment [16], in experiment [13], in experiment [14] and in [15] was inactive.

As to `Cc1ccc(S(=O)(=O)O)cc1C`, the compound was classed as inactive in [1], in experiment [2], in experiment [3], in experiment [4], in experiment [5] and in experiment [17]. The outcome in [6] was “inactive”; in experiment [7], “inactive”; in [8] it was “inactive”; in [9], “inactive”; in experiment [10], “inactive”; in the experiment with MYC, MYC (gene 4609), “inactive”. Further, the call in [12], in experiment [13], in experiment [14], in experiment [15] and in [18] was inactive.

As to `C=CCCCCCCCCC(=O)O`, the call in [1], in experiment [2], in [3], in experiment [4], in [5] and in [17] was inactive. Further, the outcome in experiment [7] was “inactive”; in experiment [8] it was “inactive”; in experiment [9], “inactive”; in [10] it was “inactive”; with MYC, MYC (gene 4609), “inactive”; in experiment [12] it was “inactive”. Also, the call in experiment [16], in experiment [13] and in [15] was inactive. In addition, the AC50 in experiment [14] was 0.00821 µM (active).

For `CN(C)c1ccc(N=NS(=O)(=O)O)cc1`, the half-maximal activity concentration (AC50) in experiment [1] was 26.2 µM (active); in [3] it was 75.3 µM (active); in [4], 22.3 µM (active); in experiment [15], 20.5 µM (active). Further, the call in [2], in experiment [5], in [7], in [8], in experiment [9] and in [10] was inactive. The outcome with MYC, MYC (gene 4609) was “inactive”; in experiment [11], “inactive”; in experiment [12], “inactive”; in experiment [13], “inactive”; in [14] it was “inactive”; in experiment [18], “inactive”.

By AC50 is commonly meant the midpoint of the concentration-response curve, whichever way the signal moves.
